From ChEMBL document CHEMBL4513216, “Probing the Open Global Health Chemical Diversity Library for Multistage-Active Starting Points for Next-Generation Antimalarials” (ACS Infect Dis, 2020)
The campaign covered roughly 69,000 compounds. About 8,600 (12%) showed an effect of 50% or more. Many of the other results were omitted from the sample, so strong results are more common in it than they were.

System: Plasmodium berghei
Experiment: Screen against P. berghei liver stage (PbLuc), transformed with Luciferase, at 10uM
Assay type: functional, HepG2
Details: tested at 10 uM

Compound | INHIBITION [%]
OC1(CNCc2ccc(F)c(C(F)(F)F)c2)CCOC1 (configuration not stated) | 3.69
CC(=O)NCc1cc2n(n1)CCN(Cc1cc(-c3ccccc3)no1)C2 | 32.2
CSC(C)C(=O)N(C)C1CCN(c2ccc(Cl)cc2)CC1 (configuration not stated) | 35.5
NCC1CCC(C(NC(=O)c2ccccn2)c2ccccn2)CC1 (configuration not stated) | 24.4
Cc1nc(CN2CCN3C[C@H](Oc4cncnc4)C[C@H]3C2)cs1 | 88.3
O=C([C@@H]1C[C@H]2[C@H](CCN2Cc2nccs2)O1)N1CCOCC1 | -1.53
O=C(Nc1cccc(F)c1)NC1CCN(Cc2ccncc2)CC1 | 45.4
c1cc(CNCC2Cn3nncc3CO2)ccn1 (configuration not stated) | 29.8
Cc1ccc(NC(=O)N2CCN(Cc3ccccn3)CC2)cc1Cl | 42.1
CN(Cc1nc(Cc2cccc(C(F)(F)F)c2)no1)C1CCCCC1 | 43.9
Cc1noc(C)c1-c1cccc(CC2CCN(C(=O)CN)C2)n1 (configuration not stated) | 36.7
O=C(C1CC(=O)N(c2ccccc2Br)C1)N1CCCCCC1 (configuration not stated) | 21.8
Clc1cc(N2CCC(N3CCCC3)CC2)nc2[nH]ccc12 | 51.5
Cc1nc2cc(-c3nccn3C)nn2c(N2CCC(O)CC2)c1C | 12.3
OCc1cc2ccccc2nc1NCC1CCN(CC(F)(F)F)C1 (configuration not stated) | 63.8
CC(C)c1cc(CN2CCC(CC(=O)O)CC2)no1 | 53
CCc1c(O)nc2nc(N3CCCC3)nn2c1C | 44.1
Cc1cc(F)ccc1-n1cc(O)c(C(=O)NCC[S+](C)[O-])n1 (configuration not stated) | 36.2
Cc1cnn(CC2CCCCN2C(=O)c2ccc3[nH]c(=O)[nH]c3c2)c1 (configuration not stated) | 39.2
O=C(c1cccs1)N1CCc2ncnc(C3CCOC3)c2CC1 (configuration not stated) | 53.2
COc1ccccc1C1(CNc2snc(Cl)c2C#N)CCCC1 | 80.2
c1ccc(CN2CCC3(CC2)CC(Nc2nccs2)CO3)nc1 (configuration not stated) | 53.2
CCn1ccnc1CN(C)c1cc(C2CCCNC2)nc(C)n1 (configuration not stated) | 4.41

Compound | INHIBITION [%]
Cc1cccc(OCCN2CCN(Cc3cnn(CCO)c3)CC2)c1 | 32.9
CN(CC1CCCCC1)C(=O)c1ccc(-n2ncc(C#N)c2N)cc1 | 52.7
c1ccc(-c2noc(CCNC3CCOC4(CCOCC4)C3)n2)nc1 (configuration not stated) | -37.8
CC(NC(=O)Cn1cccn1)c1ccc2c(c1)OCCCO2 (configuration not stated) | 62.1
CSCc1cc(F)ccc1CNCc1cccnc1 | 35.4
COCCN1CCO[C@@H]2CN(C(=O)COc3ccc(C)cc3)C[C@@H]2C1 | 37.9
COc1cc(C2CC(=O)Nc3c2c(=O)[nH]n3C2CCCC2)ccc1O (configuration not stated) | 27.4
CCCN1CCC(NC(=O)c2csc(C)c2-c2ccc(C)cc2)CC1 | 1.56
Cc1csc2nc3n(c(=O)c12)CCN(Cc1ccccn1)CC3 | 1.5
OCCN(Cc1ccno1)Cc1cc(Br)ccc1F | 25.3
Cc1cc(C(=O)NC2CCC3(CCC(=O)N3C)CC2)no1 (configuration not stated) | 28.4
CCc1ccc(C(=O)N2CCCC2c2nnc3n2CCCCC3)o1 (configuration not stated) | 57.7
CCS(=O)(=O)N1CC(=O)N(CCCc2ccccc2)CC(O)C1 (configuration not stated) | 26.8
O=C(Cn1cnc2ccccc2c1=O)Nc1cc(C2CC2)n[nH]1 | 89.4
CCOC(=O)c1cnn(-c2cc(Oc3ccccc3)ncn2)c1N | -10.9
Fc1ccccc1CC1CCN(Cc2ccccn2)CC1 | 45.2
CC(C)(C)CC(=O)N1C[C@H]2CCN[C@H]2C1 | 46.4
CN(C)c1no[n+]([O-])c1-c1ccccc1 | -3.19
CN(C)S(=O)(=O)N1CCC(c2ccncn2)CC1 | -9.32
COc1c(C2CCCN2Cc2nnc(C3CC3)n2C)c(C)nn1C (configuration not stated) | 5.94
COC(=O)C(NC(=O)c1cc(C)ccc1C)c1cccnc1 (configuration not stated) | 32.2
O=S(=O)(C1CC1)N1CCO[C@H]2[C@H](Oc3cccnc3)CC[C@@H]21 | -21.1
CCSCc1nc(O)c2nnn(C3CCN(Cc4ccco4)CC3)c2n1 | 32.5

Compound | INHIBITION [%]
CC(c1cc(F)ccc1F)N(C)C(=O)NCc1ccnc(N(C)C)c1 (configuration not stated) | 21.6
O=C(NCCCOCc1ccco1)c1cccnc1N1CCOCC1 | 18.2
CNCC(=O)N1CCCC(c2ccnc(Nc3cnccn3)n2)C1 (configuration not stated) | 15.9
Cc1cc(C)c2c(N3CCC(C(=O)N4CCCC4)CC3)ncnc2n1 | 42.8
CC(C)(C)NC(=O)N1CCN(Cc2cccnc2)CC1 | -2.93
Cc1ccc(NC(=O)Nc2cnc(N3CCN(C)CC3)nc2)cc1 | 37.4
N#Cc1ccc(CN(CC(N)=O)C2CCCC2)cc1 | 90.2
Cc1nc(C(Cc2ccsc2)NC(=O)CN2CCOCC2)sc1C (configuration not stated) | 30.45
Cc1cn2nc(N3CCn4c(nnc4C(C)C)C3)sc2n1 | 7.81
CCOCCS(=O)(=O)c1nnc(NCCOC)s1 | 12.2
c1cnc(N2CC3(CCN(Cc4cccnc4)C3)C2)nc1 | 13.7
NC(=O)C1CCN(C(=O)CCCc2nnc(-c3ccccc3)o2)C1 (configuration not stated) | 14.4
CNc1ccnc(N2CC[C@@](O)(C3CCOCC3)[C@H](C)C2)n1 | 59.3
COC(=O)c1ccc(NS(=O)(=O)c2cnc(NC(C)=O)s2)cc1 | 1.86
Cn1cc(C(=O)O)c(-c2ccc(F)cc2F)n1 | 18
COCCN1CCN(S(C)(=O)=O)Cc2ccc(C)nc21 | 16.9
CC(C)CCc1nc(CN2CCOC(Cn3cncn3)C2)cs1 (configuration not stated) | 36.1
CC(C)c1cc(C(=O)N2CCCC2c2nc(-c3ccccc3)no2)[nH]n1 (configuration not stated) | 55.5
COCC(=O)NCCC(=O)N1CCN(S(=O)(=O)c2cccc(Br)c2)CC1 | 63.8
Cc1noc(C)c1CNc1cccc(C(=O)N2CCCC(O)C2)c1 (configuration not stated) | 20.6
Cc1nccc(C(=O)NC(COCC(C)C)c2ccco2)n1 (configuration not stated) | -19.4
